# Results from PubChem BioAssay AID1832 (Broad Institute, 2009).
# Out of some 300,000 compounds screened, about 1,100 (0.37%) were called active. Only a selection was taken, and actives are over-represented in it overall. A number with no mark means an inactive call.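 The calls were made as follows: active = inhibition past about -25% in most replicates, and total fluorescence under double the plate's negative control median (limit read from the data); inconclusive = replicates evenly split on the limit, or fluorescence at least double controls; inactive = too little inhibition in most replicates.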
# Target: Zinc finger protein mex-5 (Caenorhabditis elegans) (UniProt Q9XUB2)
# Assay: MEX-5 zinc finger RNA-binding disruptors – biochemical, C. elegans, fluorescence polarization, MLPCN library, primary screen (AID 1832);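 also: 0% = DMSO and -100% = 5 µM competing unlabeled TCR2 RNA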
# Details: MEX-5/FITC-TCR2 RNA binding, at 10 µM, hits give low values
# Zinc finger protein mex-5 (Caenorhabditis elegans), sequence (Q9XUB2 whole entry, looked up): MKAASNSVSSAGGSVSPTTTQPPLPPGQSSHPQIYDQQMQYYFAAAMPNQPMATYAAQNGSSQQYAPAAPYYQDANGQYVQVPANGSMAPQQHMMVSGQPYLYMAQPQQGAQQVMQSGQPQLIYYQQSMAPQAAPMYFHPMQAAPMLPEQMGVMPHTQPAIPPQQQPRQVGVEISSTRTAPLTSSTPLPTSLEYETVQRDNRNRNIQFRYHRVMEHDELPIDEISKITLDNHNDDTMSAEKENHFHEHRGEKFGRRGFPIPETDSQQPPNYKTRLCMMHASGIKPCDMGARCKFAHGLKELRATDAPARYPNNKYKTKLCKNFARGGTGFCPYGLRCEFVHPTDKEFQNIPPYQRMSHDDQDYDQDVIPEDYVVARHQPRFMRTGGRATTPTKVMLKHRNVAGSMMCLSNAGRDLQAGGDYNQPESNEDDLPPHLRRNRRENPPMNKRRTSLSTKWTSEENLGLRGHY
row,Structure (SMILES),activity score (negative = inhibition of binding)
1,COc1c(O)cc2oc(-c3ccc(O)c(O)c3)cc(=O)c2c1O,-34.4% (active)
2,CCN1C(=O)c2cccc3c(N)ccc1c23,1.15%
3,C=CCN1C=C2C(=O)C(C)(OC(=O)CCc3ccccc3)C(=O)C=C2C=C1c1ccc(C#N)cc1 (configuration not stated),-5.84%
4,Cc1ccc(-n2cc(CN(C)Cc3nccn3C)c(-c3cccc(C)c3)n2)cc1,1.9%
5,Nc1ccc2nc3c(=O)[nH]c(=S)[nH]c3nc2c1,-47.2% (active)
6,C=CCn1cc(Cl)cc(C(=O)Nc2ccccc2)c1=O,-0.689%
7,Cc1cc(C(=O)Nc2c(C)n(C)n(-c3ccccc3)c2=O)cs1,2.16%
8,COC(=O)CSc1nnc(NC(=O)CCc2ccccc2)s1,0.825%
9,COC(=O)NNC1=CC(=O)CC(C)(C)C1,-6.29%
10,COc1ccc(/C=C2\SC(=S)N(CCC(=O)Nc3ccccn3)C2=O)cc1OC,-2.36%
11,COc1ccc(CNc2nc3c(c(=O)[nH]c(=O)n3C)n2Cc2ccccc2)cc1,-0.659%
12,Cc1ccoc1C(=O)Nc1cccc(Oc2ccccc2)c1,-2.34%
13,O=C(Nc1ccccc1Cc1ccccc1)c1ccc2c(c1)SC1=NS(=O)(=O)CCN12,1.1%
14,COc1ccc(OC)c(-n2cc3c(=O)n(C)c(=O)n(C)c3c2)c1,-2.26%
15,CCOCCCNC(=S)Nc1ccc2nc(N3CCN(CC)CC3)cc(C)c2c1,2.27%
16,COc1cccc(OCC(=O)NNC(=O)c2cnccn2)c1,-22.4%
17,NC(=O)Cc1ccc2sc(-c3ccccc3)nc2c1,-1.64%
18,Cn1ccc(=Nc2ccc(NC(=O)c3ccc(N=c4ccn(C)c5ccc([N+](=O)[O-])cc45)cc3)cc2)cc1,-46.8% (active)
19,O=C(C1=C(O)C(=O)N(Cc2ccccc2)C1c1ccco1)c1ccco1 (configuration not stated),0.4%
20,COc1ccccc1NC(=O)CCSc1nnc(-c2ccc(O)cc2)o1,-2.37%
21,N#CC1=C(N)C(C#N)(C#N)[C@H](c2ccsc2)[C@H]2COCC=C12,-30.3% (active)
22,CCn1nc(C)c(NC(=O)/C=C/c2ccc(OC)c(COc3ccc(Br)cc3)c2)c1C,-2.54%
23,COc1ccc(Cn2c(-c3ccc(Cl)cc3)c[n+]3ccccc23)cc1,2.75%

row,Structure (SMILES),activity score (negative = inhibition of binding)
1,COc1ccc(CNC(=O)c2cc3c(=O)n4ccccc4nc3n(CC3CCCO3)c2=N)cc1 (configuration not stated),-4.96%
2,COc1cc2c(cc1/C=C1/NC(=O)N(c3ccccc3)C1=O)OCO2,-27% (active)
3,Cn1c(Nc2ccccc2)cc(=O)n(C)c1=O,-3.14%
4,CN1CCN(/N=C/c2ccc(-c3ccc([N+](=O)[O-])cc3)o2)CC1,2.18%
5,COc1ccc(C(=O)OCC(=O)NCC2CCCO2)cc1[N+](=O)[O-] (configuration not stated),0.621%
6,ON=C1/C(=N\O)CC2(C/C1=N/O)OCCO2,-31.5% (active)
7,Cc1ccc(NC(=O)CSc2sc3c(O)cc(=O)[nH]c3c2C#N)cc1C,-1.19%
8,CCCCn1c(=O)c(C(C)=O)c(O)c2ccccc21,0.942%
9,Oc1[nH]c2ccc(Br)cc2c1N=Nc1nn[nH]n1,-74.2% (active)
10,Cc1nnc(SCc2ccc(C(=O)c3ccc(Cl)cc3)o2)n1-c1ccccc1,-1.84%
11,Cc1c(C=O)c2ccccc2n1CC(=O)O,-1.11%
12,Cc1c(CN2CCCCC2)c(O)n(CCO)c(=O)c1C#N,-12.5%
13,COc1ccc(NC(=O)c2cn(-c3ccccc3)nc2SC)cc1,2.01%
14,Cc1ccc2c(c1)C(c1ccccc1)N(C(=O)c1ccc(F)cc1)CC(=O)N2 (configuration not stated),-0.463%
15,CCc1ccc(CNC(=O)C2CCN(c3nnc(C)c4c(C)n(-c5ccc(C)cc5)nc34)CC2)cc1,-2.92%
16,O=C(Nc1ccc(OC(F)(F)F)cc1)c1ccc2c(c1)no[n+]2[O-],-2.46%
17,Cc1cc(C)c(C)c(S(=O)(=O)Nc2cccnc2)c1C,3.19%
18,COc1cccc(NC(=O)C(=O)c2cn(CC(=O)N3CCOCC3)c3ccccc23)c1,-27.9% (active)
19,O=C(CCC(=O)NNc1nc2ccccc2c2nc(-c3ccccc3)nn12)NCCCN1CCCC1=O,0.509%
20,CC(C)(C)OC(=O)N1CCC(C(=O)NNC(=O)c2ccc(Cl)cc2Cl)CC1,0.105%
21,COC(=O)N/N=C/c1ccc(-c2ccc(Cl)c(Cl)c2)o1,2.42%
22,O=C(COC(=O)c1cccc(Cl)c1)Nc1ccc2[nH]c(=O)[nH]c2c1,0.565%
23,COc1cccc(NC(=O)CSc2nnc(-c3cccnc3)o2)c1,-0.46%

row,Structure (SMILES),activity score (negative = inhibition of binding)
1,COc1ccc(Nc2nc(-c3cccnc3)nc3ccccc23)cn1,-55.5% (active)
2,O=C(Nc1cccc2c1N(C(=O)c1ccco1)CCC2)c1ccco1,-0.00473%
3,COC(=O)C1=C[C@@H](C(=O)OC)[C@@H]2C3=C(C(=O)[C@]2(C)NC(=O)c2ccccc2)[C@H](C)n2c(=O)n(C)c(=O)n2[C@@H]3C1,0.374%
4,O=C(C1=C(O)C(=O)N(Cc2ccccc2)C1c1cccnc1)c1ccco1 (configuration not stated),-1.21%
5,COc1ccc(/C=C/C(=O)c2ccc(NS(=O)(=O)c3ccc(C)cc3)cc2)cc1O,-0.65%
6,O=C1Cc2ccccc2Sc2ccc(Cl)cc21,-1.6%
7,CCCn1nc(C(=O)Nc2ccc3nc(C)sc3c2)c2ccccc2c1=O,-34.8% (active)
8,O=C(N/N=C/c1ccc([N+](=O)[O-])cc1)C(=O)N1CCCC1,-0.216%
9,CCn1c(/C=C/c2ccc([N+](=O)[O-])o2)nc2ccccc2c1=O,-34.2% (active)
10,Cc1cc(/C=C2\SC(=O)N(C)C2=O)c(C)n1-c1cccc(C(=O)O)c1,-1.93%
11,CCN(CC(=O)Nc1ccc2c(c1)OCCO2)Cc1cc(=O)oc2cc(C)c(C)cc12,-1.63%
12,COCC(=O)N=Nc1c(O)[nH]c2ccccc12,-1.5%
13,COCCCNCC(=O)Nc1sc(C)c(C)c1C(=O)OC,0.906%
14,C/[N+]([O-])=C\c1ccc([N+](=O)[O-])o1,-3.97%
15,CN1C(=O)/C(=C\c2ccc(-c3ccccc3)o2)SC1=S,-2.67%
16,Cc1ccc(-c2cc(C(=O)NC3CCN(Cc4ccccc4)CC3)c3ccccc3n2)cc1,-2.28%
17,Cc1nn(C)cc1N1C(=O)c2cccc3c(N)ccc(c23)C1=O,1.83%
18,O/N=C1\CC2(Cc3nonc31)OCCO2,2.02%
19,COc1cc([C@H](Cc2ccccc2)NC(C)=O)oc(=O)c1,-29.7% (active)
20,Cc1c(NC(=O)c2cccnc2)c(=O)n(-c2ccccc2)n1C,0.492%
21,CCOC(=O)c1sc2nc(C)[nH]c(=O)c2c1C,-1.49%
